Compounds with a hit are over-represented: about 2.9% of the library has one in this group of screens.
SNCA expr inhib = inhibitors of alpha-synuclein (SNCA) gene expression | HEK-293 SNCA-luciferase knock-in, luminescence, 24 h | Potency, µM (highest dose often 57.2 µM), without a hit: top-dose activity change, negative = inhibition, most hits filed as inhibitors | actives 0.17% (n = 140,000) | AID 1671194;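 note: potency is the fitted concentration of half-maximal effect; plate controls were DMSO cells for no effect and cell-free wells for full effect; nearly all actives have a fitted effect of over 45% in size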
KDM5B inhibitor = inhibitors of human KDM5B histone demethylase; Q9UGL1; KDM5B demethylase, FDH-coupled NADH fluorescence (FDH is formaldehyde dehydrogenase); Potency, µM (series often up to 57.7 µM), usual class: inhibitors; actives 2.6% (n = 220,000); AID 1347165; note: potency is the fitted concentration of half-maximal effect; 0% is about no effect; nearly all actives have a fitted effect of over 70% in size
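Compound dilutions met 200 nM (final) KDM5BΔAP for 10 min at room temperature before substrate addition. The substrate mix held 12.5 µM H3K4me3 with cofactors 25 µM α-ketoglutarate and 50 µM Fe²⁺. NADH signal gain over 30 min defined activity.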
SNCA viab count = reduces viability of HEK-293 SNCA reporter cells | HEK-293-SNCA-luc viability, GF-AFC fluorescence, 24 h | Potency, µM (top dose mostly 57.1 µM), inactives show at the highest dose activity change, negative = cytotoxicity, hits mostly cytotoxic | actives 0.12% (n = 150,000) | AID 1671193;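 note: potency is the fitted concentration of half-maximal effect; 0% = DMSO-treated cells and -100% = medium-only wells without cells; nearly all actives have a fitted effect of over 30% in size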
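HEK-293-SNCA-luc cells (1500/well) plated 24 h, then exposed 24 h to a dilution series; GF-AFC added 30 min at 37C, fluorescence 405/540 nm; normalised to medium-only and DMSO wells, Hill fit.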
IP6K1 inh = blocks human inositol hexakisphosphate kinase 1; IP6K1 kinase, ADP-Glo luminescence, 2 h; active compounds read low; activity change, % (series mostly up to about 58 µM); actives 0.81% (n = 140,000); AID 1645851; in the data active = activity change below about -25%; note: % is set by controls: 0 for no effect and ±100 for the full control effect
Target sequence (Q92551 whole entry, looked up): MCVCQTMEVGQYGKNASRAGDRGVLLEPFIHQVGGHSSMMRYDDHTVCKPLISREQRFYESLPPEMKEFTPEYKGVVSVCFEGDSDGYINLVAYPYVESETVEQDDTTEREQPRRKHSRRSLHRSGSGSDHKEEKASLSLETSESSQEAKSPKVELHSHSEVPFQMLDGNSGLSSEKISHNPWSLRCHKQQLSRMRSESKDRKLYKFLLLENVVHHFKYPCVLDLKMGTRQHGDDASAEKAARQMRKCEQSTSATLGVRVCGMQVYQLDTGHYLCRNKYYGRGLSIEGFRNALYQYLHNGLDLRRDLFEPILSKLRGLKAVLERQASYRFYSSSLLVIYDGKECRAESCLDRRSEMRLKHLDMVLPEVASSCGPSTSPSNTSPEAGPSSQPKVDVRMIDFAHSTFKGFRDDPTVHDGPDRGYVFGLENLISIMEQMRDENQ
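ADP-Glo luminescence measures ADP made by human IP6K1 during a 2 h RT reaction with ATP/IP6 (mix at 1.3 mM/130 uM); top library doses 57.5 and 19.1 uM final.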
Numbers without * were called inactive; i = inactive; ? = inconclusive; . = no result shown; [ ] = dose if it differs, or a comment. Unless noted, calls come from the whole dose curve; as a rule, active = well fitted curve in the direction sought with a large enough effect; inconclusive = small, poorly fitted or top-dose-only effect, or another doubt; inactive = no such curve, though single readings can be large; an effect the other way counts as inactive or inconclusive.

SMILES	SNCA expr inhib	KDM5B inhibitor	SNCA viab count	IP6K1 inh
Cc1cccc(CNC(=O)CSCc2cnn(-c3ccccc3)c2-n2cccc2)c1	?	i	3%	19
CC1CCN(C(=O)c2ccc(CN(c3ccccc3)S(C)(=O)=O)cc2)CC1	.	i	.	.
CCCN1CCC2(CCN([S+](=O)([O-])c3c(C)noc3C)CC2)Oc2ccccc21	-2%	i	-7%	-7
COc1cc(OC)cc(C(=O)N2CCC(c3nc(C4CCOC4)no3)CC2)c1 (centres undefined)	8%	i	11%	19
COc1cc(-c2cc3c(nc2OC)nc(CC2CC2)n3C)ccn1	120%[87.6 µM]	40µM*	-4%[87.6 µM]	5
Cc1ccc(-c2nnc3ccc(NCCc4ccccn4)nn23)nc1	-11%[87.6 µM]	?	-4%[87.6 µM]	-16
COc1cccc(C(=O)N[C@@H]2CN(c3ncccn3)C[C@H]2CN(C)C)c1C	-5%	32µM*	-6%	7
CCOc1ccccc1C(=O)NC1CCN(c2cc(-c3ccc(OC)cc3)[nH]n2)C1 (centres undefined)	12%	13µM*	-20%	7
COc1ccccc1N1CCN(C(=O)CCNS(=O)(=O)c2ccc3c(c2)CCN3C(=O)C2CC2)CC1	9%	i	1%	9
O=C(NCc1nnc2c(-c3nc(C4CC4)no3)cccn12)C1CCCC1	-9%	28µM*	-3%	1
COc1ccc(NC(=O)[C@@H]2C[C@H](c3ccc(F)cc3)N(Cc3csc(C)n3)C2)cn1	-1%[87.6 µM]	?	?	14
O=C(NC1C[C@H]2CC[C@@H](C1)N2C(=O)C1CCCCCC1)c1ccncc1 (some centres undefined)	1%	i	?	21
Cc1ccc(C)c(C(=O)NCc2nnc3cc(-c4nc(C)no4)ccn23)c1	-4%	25µM*	10%	6
Cc1cc(C(=O)NCC(C)C)c2c(C3CCCN3)noc2n1 (centres undefined)	11%	i	-5%	0
COc1ccc(C(=O)N/C(=C\c2ccc(-c3cccc(C(F)(F)F)c3)o2)C(=O)NC(C)(C)C)cc1	.	i	.	.
CCc1noc(-c2ccn3c(CNC(=O)CCC4CCCC4)nnc3c2)n1	7%	4.5µM*	-7%	15
CC1=C(C)C(=O)OC(C(C)C2CCC3C4C5OC5C5(O)CC(OC6OC(CO)C(OC7OC(C)C(O)C(O)C7O)C(O)C6O)CC(O)C5(C)C4CCC23C)C1 (centres undefined)	.	.	8%[23.9 µM]	-4
COc1ccc(-n2cc(CN3CCN(C)C(C)C3)c(-c3cccc(F)c3)n2)cc1 (centres undefined)	12%	25µM*	-7%	-3
Cc1c(CN2CCCC23CCN(c2ccc(C(F)(F)F)cn2)CC3)cc(C#N)n1C	31%	?	-5%	8
COc1ccc(CC(=O)N2N=C(c3ccc(F)cc3)CC2(O)C(F)(F)F)cc1 (centres undefined)	.	i	.	.
N#Cc1cccc(-c2ccnc(N[C@H]3CO[C@H]4[C@@H]3OC[C@H]4OC(=O)Nc3ccccc3)n2)c1	69%	i	-2%	8
Cc1ccc(-c2ccc3nnc(CNC(=O)C4(c5ccccc5)CC4)n3n2)cc1	-17%	28µM*	-9%	13
CCc1ccccc1N1C(=O)c2sc3nc(C)cc(COC)c3c2NC1C (centres undefined)	.	i	.	.
O=C(CCc1nc2ccccc2s1)NCC1Cn2cccc2CN1Cc1ccccc1 (centres undefined)	-8%	25µM*	6%	-5
FC(F)(F)c1ccc2nc([C@H]3CCN(C4CCCCC4)C3)[nH]c2c1	48%[87.6 µM]	?	-22%[87.6 µM]	7
SMILES	SNCA expr inhib	KDM5B inhibitor	SNCA viab count	IP6K1 inh
Cc1ccccc1C(=O)NCc1ccnc2[nH]ccc12	21%[87.6 µM]	?	16%[87.6 µM]	8
CN(C)c1cc(N2CCCC(NC(=O)c3ccccc3F)C2)ncn1 (centres undefined)	6%	i	-9%	3
CCOc1cc(-c2noc(-c3nnn4c3COC(c3ccc(Cl)cc3)C4)n2)ccc1OC (centres undefined)	6%	?	-14%	0
O=C(c1ccsc1)N1CCC(Nc2cccnc2)C1 (centres undefined)	-25%	13µM*	-17%	5
CCc1ccc(CNC(=O)c2cc3n(n2)CC(c2ccc4c(c2)OCO4)OC3)cc1 (centres undefined)	-4%	25µM*	9%	-2
Cc1nc2ncccn2c1C(=O)N1CCn2nc(CO)cc2C1	15%	32µM*	3%	-11
CC(C)NC(=O)c1cn(-c2ccccc2)nc1-c1cccnc1	.	i	.	.
O=C(c1nnn2cc(-c3ccc(F)cc3)[nH]c(=O)c12)N1CCOCC1	?	32µM*	4%	5
Cc1nnc2n1CCC(N(C)S(=O)(=O)c1ccccc1F)CC2 (centres undefined)	6%	i	15%	11
CCN(C)C(=O)C(C)N1CCc2onc(-c3ccc(-c4ccccc4)cc3)c2C1 (centres undefined)	42%	25µM*	-5%	36
Cc1cc(C)c(CNC(=O)c2cc(-c3ccccc3F)cc3c2OCCN3C(C)C)c(=O)[nH]1	?	32µM*	-27%	-14
CC(C)n1cc2cc(C(=O)N3CCCCC3)sc2c1	34%	?	3%	1
COc1ccc(NC(=O)c2cc3c(N4CCSCC4)nc(C)cn3n2)c(OC)c1	7%	?	8%	2
O=C(Cc1cccs1)OCC(=O)c1ccccc1	.	i	.	.
Cc1cn2nc(C(=O)N3CCN(c4ccccn4)CC3)cc2c(N2CCCC2)n1	-1%	25µM*	?	3
CCCCN(C)C(=O)C1CCN(C(=O)c2ccc(Br)cc2)CC1	.	i	.	.
COc1nc2nc(CCc3ccccc3)n(C)c2cc1-c1ccnc(C)c1	74%[87.6 µM]	40µM*	-22%[87.6 µM]	5
Cc1noc(-c2ccccc2OC2CCN(S(C)(=O)=O)C2)n1 (centres undefined)	?	22µM*	10%	18
O=C(c1ccncc1)N1C[C@@H]2OCC(=O)N(Cc3ccncc3)[C@@H]2C1	9%[87.6 µM]	?	1%[87.6 µM]	-7
NC(=O)CO[C@@H]1CO[C@H]2[C@@H]1OC[C@@H]2NC(=O)Nc1cccc2ccccc12	-16%[87.6 µM]	28µM*	4%[87.6 µM]	-13
COc1cccc(CCN[C@H]2CS(=O)(=O)C[C@@H]2S(=O)(=O)c2ccc(F)c(C)c2)c1	.	i	.	.
CC1(C(=O)N2CCC(c3ccccc3)CC2)COCc2cnc(Nc3ccccc3)nc21 (centres undefined)	?	?	?	-2
O=C(CCCc1ccccc1)Nc1ccc(OC2CCNCC2)nc1	100%	18µM*	2%	7
Cc1cc(C)c(CNC(=O)c2cc(-c3ccccc3O)cc3c2OCCN3C(C)C)c(=O)[nH]1	-18%	25µM*	-5%	-7
CC(=O)NCCNC(=O)c1ccc(-c2ncc3cnc(-c4cccc(F)c4)cn23)cc1	61%[87.6 µM]	28µM*	-15%[87.6 µM]	-16
O=C(C1Cn2cccc2C(=O)N1Cc1ccccc1)N1CCN(c2ncccn2)CC1 (centres undefined)	2%	18µM*	19%	12
COCCOc1cc(-c2noc([C@@H]3CCCN3Cc3ccncc3)n2)ccn1	-18%[87.6 µM]	35µM*	4%[87.6 µM]	14
CCC(c1nc(-c2cccnn2)no1)n1cc(C(C)=O)c2ccccc21 (centres undefined)	28%	i	1%	24
CCn1nccc1C(=O)NCc1cc(C)cc2c(C)c(-c3ccccc3)[nH]c12	-9%	13µM*	?	18

Screens as filed in PubChem BioAssay.
